# Laboratory results reported in ChEMBL document CHEMBL4513216, “Probing the Open Global Health Chemical Diversity Library for Multistage-Active Starting Points for Next-Generation Antimalarials” (ACS Infect Dis, 2020).
# Out of some 69,000 compounds screened, about 8,600 (12%) showed an effect of 50% or more. For the sample, strong results were picked, then their nearest neighbours and some compounds at random.
# Tested on: Plasmodium berghei
# Assay: Screen against P. berghei liver stage (PbLuc), transformed with Luciferase, at 10uM
# Format: functional, HepG2
# Settings: tested at 10 uM
row,Compound,INHIBITION [%]
1,CC(C)CNC(=O)C1=NOC2(CCN(Cc3cccc(C#N)c3)C2)C1 (stereo not drawn),20.6
2,OCc1nnn2c1CN(Cc1cccnc1)CCC2,29
3,O=C(Nc1ccnn1Cc1ccccc1Cl)C1CCS(=O)(=O)C1 (stereo not drawn),-4.12
4,C[C@@H]1CN(C(=O)C2CCOCC2)C[C@]12CCN(c1cccnc1)C2=O,18.5
5,CN(Cc1cnn(C)c1)C(=O)c1ccc(=O)n(Cc2ccccc2)n1,0.164
6,Nc1nc2c(c(NCc3ccc(C(=O)N4CCCC4)cc3)n1)CCCC2,63.8
7,O=C(CN1CCc2ccccc2C1)NCc1cc2n(n1)CCCNC2,-16.8
8,CC(=O)N1CCN(c2cncc(C3CCNCC3)n2)CC1,16.5
9,Cc1cs/c(=N\C(=O)c2c3c(nc4onc(C)c24)CCC3)[nH]1,24.1
10,CC(CN1CCCC1=O)NC(=O)c1cc(Cl)c2c(c1)OCO2 (stereo not drawn),38.5
11,CCOc1ccnc(NCc2nc(C)cc(C(F)(F)F)n2)n1,52.9
12,O=C(Nc1ccccc1N1CCOC1=O)N1CCc2sccc2C1,18.4
13,Cc1cncc(C2CCCN(C(=O)c3scnc3C)C2)n1 (stereo not drawn),51.7
14,O=c1[nH]nc(C2CC2)n1-c1cccc(Cl)c1,-21.7
15,CN1CCN(C2COC3(CCN(Cc4ccsc4)CC3)C2)CC1 (stereo not drawn),54.4
16,O=C(C1CCC1)N1CC[C@H](O)[C@@H]1Cc1cccnc1,32.1
17,CC(=O)N1N=C(c2ccccc2)OC1C(=O)NCCc1cccc(F)c1 (stereo not drawn),-18.2

row,Compound,INHIBITION [%]
1,O=C(c1ccccc1)N1CCCC2(CCN2Cc2cccc(F)c2)C1 (stereo not drawn),61.1
2,CN(C)S(=O)(=O)N1CCCC(c2cccc(Cc3ccc(Cl)cc3)n2)C1 (stereo not drawn),82.7
3,CC(C)Cn1cc(NCc2cscn2)cn1,-24.5
4,Cc1ccc(CN2CCC3(C2)C(=O)N(CC2CC2)c2ccccc23)s1 (stereo not drawn),55
5,CCn1cc(S(=O)(=O)NC(CO)Cc2c[nH]c3ccccc23)cn1 (stereo not drawn),19.3
6,Cc1nc2c(c(=O)n1C)CCN(C(=O)CCc1ccccc1O)CC2,14.3
7,Cc1nc(C2CCCN2Cc2cc(Cl)c3c(c2)OCO3)no1 (stereo not drawn),44.3
8,CNC(=O)CN(C)Cc1ccc(F)cc1Cl,-154
9,CCc1nc(C)c(C(=O)NCCN2CCN(C(C)=O)CC2)s1,22.3
10,CCNC(=O)[C@@H]1C[C@@H](NC(=O)c2ccc(C#N)cc2)CN1CCCSC,-14.3
11,CCc1nc(CN(C)C2CCN(Cc3cnc(C)cn3)C2)no1 (stereo not drawn),67.5
12,COCc1ccccc1CNC(=O)CNc1ccccc1C(C)=O,-1.79
13,CN(C)S(=O)(=O)N1CCCCCC1c1cc(-c2ccc(F)cc2)no1 (stereo not drawn),38.4
14,Cc1ccc(OCCC(=O)N(C)CC(=O)Nc2cc(C)on2)c(C)c1,52.2
15,CC(Cc1cn(CCc2n[nH]c(=O)[nH]2)nn1)c1ccccc1 (stereo not drawn),18.5
16,COCCCNc1c(-c2ccccc2)c(=O)c1=O,25.3
